This passage reports activation and Potency results from PubChem BioAssay (NCATS).

“And” between values parts separate entries of the source, which are not always exact repeats. Equal entries are not always repeated. Records with an inconclusive call do not appear. Values without a mark were called inactive. The source made the active and inactive calls. Unless noted, calls come from the whole dose curve; as a rule, active = well fitted curve in the direction sought with a large enough effect; inconclusive = small, poorly fitted or top-dose-only effect, or another doubt; inactive = no such curve, though single readings can be large; an effect the other way counts as inactive or inconclusive.

Assay [1] deals with Cellular tumor antigen p53 (Homo sapiens) (UniProt P04637). Description: Primary qHTS for small molecule compounds that upregulate eGFP-tagged delta133p53alpha (in N-terminal) cells. (AID 2060322).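 For activation: cells pre-induced with doxycycline then dosed without doxycycline; series mostly up to about 56 µM; 0% = DMSO vehicle and 100% = reference activator.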 Note: nearly all actives have a fitted effect of over 75% in size. Note: potency is the fitted concentration of half-maximal effect. To be noted: NCI-H358 eGFP-delta133p53alpha fluorescence, 24 h; activation: hits give high values. The procedure, abridged:
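NCI-H358 cells pre-induced 24 h with 10 ng/ml doxycycline for eGFP-delta133p53alpha, plated dox-free and exposed 24 h at 37C to titrated compounds. Fixed, Hoechst-stained; gated GFP peak intensity by laser scanning cytometry, normalized to DMSO (0%) and 57.5 uM 5-azacytidine (100%).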
In general terms: In qHTS, concentration-response curves come from the screen itself.

For assay [2] the target is unchanged. The experiment in a line: Primary qHTS for small molecule compounds that upregulate eGFP-tagged delta133p53alpha (in C-terminal) cells. (AID 2060324).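 Note: 0% = DMSO wells and 100% = 57.5 µM 5-azacytidine.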 Summed up: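 Doxycycline (100 ng/ml, 24 h) first induced the eGFP fusion in NCI-H358 C-terminal-tag cells. Washed-out cells then received titrated compounds for 24 h at 37 °C before paraformaldehyde fixation, Hoechst staining and cytometric GFP quantification.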

Assay [3] has as its target Retinaldehyde dehydrogenase 3 (Homo sapiens) (UniProt P47895). The experiment in a line: qHTS for Inhibitors of the Aldehyde Dehydrogenase Family (ALDH1A3) Validation screen (AID 2061312). Note: % is set by controls: 0 for no effect and ±100 for the full control effect; nearly all actives have a fitted effect of over 45% in size.
Assay [4] concerns the target Aldehyde dehydrogenase, mitochondrial (Homo sapiens) (UniProt P05091). The experiment in a line: qHTS for Inhibitors of the Aldehyde Dehydrogenase Family (ALDH2) Validation screens (AID 2061302; active = well fitted inhibition curve with a large enough effect; title and protocol of this record describe different tests;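 note: plate controls were DMSO vehicle for no effect and maximal DPI positive control response for full effect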).
The target is the same in assay [5]. Description: qHTS for Inhibitors of the Aldehyde Dehydrogenase Family (ALDH2) Confirmatory screens (AID 2061303; active = well fitted inhibition curve with a large enough effect; title and protocol of this record describe different tests; note: % is set by controls: 0 for no effect and ±100 for the full control effect; nearly all actives have a fitted effect of over 45% in size).
Assay [6] can be described thus: qHTS for Inhibitors of the Aldehyde Dehydrogenase Family (ALDH1A2, ALDH1A3, ALDH2, ALDH3A1) (AID 2061307). Note: % is set by controls: 0 for no effect and ±100 for the full control effect; nearly all actives have a fitted effect of over 50% in size.
Assay [7] has as its target Retinaldehyde dehydrogenase 3 (Homo sapiens) (UniProt P47895). Description: qHTS for Inhibitors of the Aldehyde Dehydrogenase Family (ALDH1A3) Confirmatory screens (AID 2061311). Note: potency is the fitted concentration of half-maximal effect; nearly all actives have a fitted effect of over 60% in size.
The target in assay [8] is Retinal dehydrogenase 2 (Homo sapiens) (UniProt O94788). Description: qHTS for Inhibitors of the Aldehyde Dehydrogenase Family (ALDH1A2) Confirmation screens (AID 2061314). Note: potency is the fitted concentration of half-maximal effect; nearly all actives have a fitted effect of over 65% in size.
Assay [9] is described as follows: BET inhibitor-based combinations targeting novel dependencies in MECOM-rearranged (r) AML: OCI-AML3 cell line (AID 2202232). Note: potency is the fitted concentration of half-maximal effect; nearly all actives have a fitted effect of over 35% in size. The following applies: Potency: OCI-AML3 viability. Summed up: (§1)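 500 cells/well; 11-pt dose curve; 48 h, standard incubator; CellTiter-Glo luminescence after 15 min RT; DMSO/empty-well normalization; AUC plus Z-AUC (mean-centered within each line).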

A short description of assay [10]: BET inhibitor-based combinations targeting novel dependencies in MECOM-rearranged (r) AML: MV-4-11 cell line (AID 2202233). Note: potency is the fitted concentration of half-maximal effect; nearly all actives have a fitted effect of over 45% in size. Summed up: (§2)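 Cells were plated at 500 per well and exposed to each drug across an 11-point dose range for 48 hr at standard incubator conditions. Viability was read by CellTiter-Glo luminescence, and activity was expressed as AUC and per-cell-line Z-transformed AUC.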

The nature of assay [11]: BET inhibitor-based combinations targeting novel dependencies in MECOM-rearranged (r) AML: UCSD-AML1 cell line (AID 2202235). Note: potency is the fitted concentration of half-maximal effect; nearly all actives have a fitted effect of over 40% in size. Summed up:
as §2

A short description of assay [12]: BET inhibitor-based combinations targeting novel dependencies in MECOM-rearranged (r) AML: AML-191 cell line (AID 2202236; note: potency is the fitted concentration of half-maximal effect; nearly all actives have a fitted effect of over 35% in size). Summed up:
as §1

The target in assay [13] is Aldehyde dehydrogenase, mitochondrial (Homo sapiens) (UniProt P05091). Description: qHTS for Inhibitors of the Aldehyde Dehydrogenase Family (ALDH2) Primary screen (AID 2061308).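 Note: plate controls were vehicle for no effect and reference inhibitor for full effect; nearly all actives have a fitted effect of over 55% in size.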
The target of assay [14] is Retinaldehyde dehydrogenase 3 (Homo sapiens) (UniProt P47895). Description: qHTS for Inhibitors of the Aldehyde Dehydrogenase Family (ALDH1A3) Primary screen (AID 2061315).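 Note: plate controls were DMSO vehicle for no effect and reference inhibitor for full effect.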

Cellular tumor antigen p53 (Homo sapiens), sequence (P04637 whole entry, looked up): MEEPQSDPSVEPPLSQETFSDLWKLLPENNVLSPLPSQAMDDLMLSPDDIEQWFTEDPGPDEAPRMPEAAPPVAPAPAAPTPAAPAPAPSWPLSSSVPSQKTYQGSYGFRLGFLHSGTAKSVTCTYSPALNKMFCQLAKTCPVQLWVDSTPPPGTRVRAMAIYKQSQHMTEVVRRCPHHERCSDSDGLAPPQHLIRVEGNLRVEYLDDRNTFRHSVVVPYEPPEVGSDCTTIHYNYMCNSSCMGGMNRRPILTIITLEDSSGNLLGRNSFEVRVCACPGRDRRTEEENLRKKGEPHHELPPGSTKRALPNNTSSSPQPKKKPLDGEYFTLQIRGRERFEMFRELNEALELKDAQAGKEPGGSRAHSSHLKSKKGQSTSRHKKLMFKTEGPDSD

`CO/N=C(\C(=O)N[C@@H]1C(=O)N2C(C(=O)O)=C(CSc3nc(=O)c(O)nn3C)CSC12)c1csc(N)n1` (stereo partly specified): the activation in [1] was 4.05%. Also, the Potency entry in assay [2] and in assay [3] was “inactive” each time.
As for `Oc1cc2c(cc1O)CN(C(=S)NCCc1ccc(Cl)cc1)CCC2`, the activation in assay [1] is -14.7%. Besides, in assay [4], the Potency entry is “inactive”.
Consider `COC1=C(OC)C(=O)c2ccccc2C1=O`, for which, in assay [1], the activation was -31%. Moreover, the Potency entry in assay [4], in assay [5] and in assay [6] was “inactive” throughout. Also, the values for the Potency in assay [7] and in assay [8] were 0.712 µM (active) and 2.52 µM (active), respectively.
As for `O=C(Nc1cccc(C(=O)Nc2ccc(S(=O)(=O)O)c3cc(S(=O)(=O)O)cc(S(=O)(=O)O)c23)c1)Nc1cccc(C(=O)Nc2ccc(S(=O)(=O)O)c3cc(S(=O)(=O)O)cc(S(=O)(=O)O)c23)c1`, in assay [1], the activation is -8.79%. For the same compound, the Potency entry in assay [2] and in assay [3] was “inactive” throughout.
For `O=C(O)C1=CCCN(CCON=C(c2ccccc2)c2ccccc2)C1`, in assay [1], the activation was 20.9%. The Potency result in [2] and in assay [3] was “inactive” throughout.
As to `Oc1cc(O)cc(/C=C/c2ccc(O)c(O)c2)c1`, in assay [1], the activation was 11.9%. Moreover, the Potency result in assay [2] was “inactive”. For the same compound, the Potency in assay [9] is 10.5 µM (active); in assay [10] it was 10.5 µM (active); in assay [11] it was 18.6 µM (active); in [12], 16.6 µM (active).
Take `c1ccc2c(c1)CCC[C@H]2Nc1nc2ccccc2[nH]1`: in assay [1], the activation is 27.9%. Also, the Potency entry in assay [4] and in assay [3] was “inactive” in each case.
In the case of `CC(C)(C)c1ccc(C(O)CCCN2CCC(C(O)(c3ccccc3)c3ccccc3)CC2)cc1` (stereo unspecified), in [1], the activation is 5.86% and -0.341%. Further, the Potency result in [4] and in assay [3] was “inactive” throughout.
As to `CC1=C(/C=C/C(C)=C/C=C/C(C)=C/C(=O)Nc2ccc(O)cc2)C(C)(C)CCC1`, the activation in assay [1] was -39.3%. The Potency result in assay [4] and in assay [3] was “inactive” in each case.
`C=C1C(=O)O[C@@H]2[C@H]3O[C@]3(C)CCC=C(C)CC[C@@H]12`: the activation in assay [1] was -45%. In addition, the Potency result in [4] and in [3] was “inactive” in each case.
On to `O=C(O)CC[C@@H](C(=O)O)N1C(=O)c2ccccc2C1=O`, for which the activation in assay [1] is -14.6%. The Potency entry in [4] and in assay [3] was “inactive” in each case.
Consider `CCN(Cc1ccncc1)C(=O)C(CO)c1ccccc1` (stereo unspecified), for which the activation in assay [1] is 3.95% and 13.2%. Also, the Potency entry in [4] and in assay [3] was “inactive” in each case.
`CCCC1O[C@@H]2C[C@H]3[C@@H]4CCC5=CC(=O)C=C[C@]5(C)[C@H]4[C@@H](O)C[C@]3(C)[C@]2(C(=O)CO)O1` (stereo partly specified): the activation in assay [1] is -22.8%. Besides, the Potency entry in assay [4] and in assay [3] was “inactive” throughout.
Regarding `O=c1cc(-c2ccc(O)cc2)oc2cc(O)cc(O)c12`, the activation in [1] is -19.8% and -40.1%. In addition, the Potency entry in [4] and in assay [3] was “inactive” in each case.
Regarding `COC(=O)C1=C(C)NC(C)=C(C(=O)OC)C1c1cccc(NC(=O)NCCCN2CCC(c3cccc(OC)c3)CC2)c1`, the Potency in [1] was 21.3 µM (active). In addition, the Potency entry in assay [4], in assay [13], in assay [3] and in assay [14] was “inactive” each time.
Turning to `CN(C)CCCN1c2ccccc2Sc2ccccc21`, the activation in assay [1] was 2.51% and 16.3%. The Potency entry in [4] and in [3] was “inactive” throughout.
Take `CC12C(=O)OC(=O)C1(C)C1CCC2O1` (stereo unspecified): in [1], the Potency was 1.69 µM (active). Also, the Potency result in assay [4] and in assay [3] was “inactive” in each case.
With `COc1ccccc1OCCNCC(O)COc1cccc2[nH]c3ccccc3c12` (stereo unspecified), the activation in assay [1] is 23.9% and -57.4%. The Potency result in assay [4] and in assay [3] was “inactive” each time.
For the compound `NCCCCCCCCCCN`, in assay [1], the activation was 28.3%. Further, the Potency result in assay [4] and in assay [3] was “inactive” throughout.
`C=C1C[C@@]23CC[C@H]4[C@@](C)(CCC[C@@]4(C)C(=O)OC4OC(CO)C(O)C(O)C4O)[C@@H]2CC[C@]1(OC1OC(CO)C(O)C(O)C1OC1OC(CO)C(O)C(O)C1O)C3` (stereo partly specified): the activation in assay [1] was -5.25%. The Potency result in assay [4] and in assay [3] was “inactive” each time.
For the compound `C[C@@H](NCCc1ccc(O)cc1)[C@@H](O)c1ccc(O)cc1`, in assay [1], the activation was -21.6%. The Potency result in assay [4] and in assay [3] was “inactive” throughout.
On to `COC(=O)C1=C(C)NC(C)=C(C(=O)OC(C)(C)CN(C)CCC(c2ccccc2)c2ccccc2)C1c1cccc([N+](=O)[O-])c1` (stereo unspecified), for which the activation in [1] was 17.5%. For the same compound, the Potency entry in assay [4] and in assay [3] was “inactive” each time.
`CCOC(=O)CSc1nc2c(sc3ccccc32)c(=O)n1CCCN1CCCC1`: the activation in assay [1] is 2.86%. Further, the Potency result in assay [4], in assay [13], in assay [3] and in [14] was “inactive” in each case.
On to `Nc1ncnc2n[nH]c(Nc3ccc(F)cc3)c12`, for which the activation in assay [1] is 1%. For the same compound, the Potency entry in [4], in [13], in assay [3] and in assay [14] was “inactive” throughout.
With `CC[C@@H](C)[C@H]1O[C@]2(CC[C@H]1C)C[C@@H]1C[C@@H](CC=C(C)[C@@H](O[C@H]3C[C@H](OC)[C@@H](O[C@H]4C[C@H](OC)[C@@H](O)[C@H](C)O4)[C@H](C)O3)[C@@H](C)C=CC=C3CO[C@@H]4[C@H](O)C(C)=C[C@@H](C(=O)O1)[C@]34O)O2`, the activation in [1] is -12.1%. The Potency result in [4] and in assay [3] was “inactive” in each case.
